Hit rate of the full screen: of about 220,000 compounds, about 2,400 (1.1%) were called active. About 7% were inconclusive and are not listed. The entries come from a sample that favours actives as a whole. Unmarked numbers belong to inactive results. Calls follow the shape of the dose curve; as a rule, active = well fitted inhibition curve with a large enough effect; inconclusive = small, poorly fitted or top-dose-only effect, or effect the other way; inactive = no such curve, though single readings can be large or run the other way.
Test: qHTS Multiplex Assay to Identify Dual Action Probes in a Cell Model of Huntington: Aggregate Formation (GFP); also: nearly all actives have a fitted effect of over 60% in size
Conditions: PC12 HttQ103-GFP aggregates, Acumen cytometry, 40 h; series mostly up to 9.22 µM; activity change, negative = inhibition: at the top concentration
Outline: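 PC12 cells with ecdysone-inducible HTT exon1 Q103-GFP, induced by 100 nM tebufenozide, given compounds in a concentration series. GFP aggregates (1–25 um, 6 SD above background) counted in lysates by laser-scanning cytometry, 488 nm excitation.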
% is scaled to controls: 0 for no effect and ±100 for the full control effect; potency is read from the fitted curve at half-maximal effect.

Compound | activity change, negative = inhibition | Potency
CCn1c(CN2C(=O)CSc3ccccc32)n[nH]c1=S | -2.01% | 
CC(C)(C)OC(=O)NCCCCCC(=O)N/N=C/c1coc2ccccc2c1=O | -27.8% | 
O=C(CN1C(=O)c2cccc3cccc(c23)C1=O)N1CCCCC1 | -4.79% [at 46.1 µM] | 
COCc1cc(=O)[nH]c(SC)n1 | -34.4% | 
CN(C)c1ccc(/C=C/C(=O)c2ccc(O)cc2)cc1[N+](=O)[O-] | -9.72% | 
Cc1ccc(C)c2c1cc(C)c1nnc(SCC(=O)Nc3cccc(C(=O)O)c3)n12 | -40.5% | 
COC(=O)c1cc(S(=O)(=O)N2CCC(C(N)=O)CC2)oc1C | -8.18% | 
CCOc1ccc(-n2c(O)c(/C=N/Nc3nnc(C)c(=O)[nH]3)c3ccccc3c2=O)cc1 | 5.42% [at 46.1 µM] | 
O=S(=O)(Nc1ccccc1N1CCOCC1)c1ccc(Cl)s1 | -24.5% [at 46.1 µM] | 
CCNC(=S)N1CCN(C(=O)c2ccco2)CC1 | 9.98% [at 46.1 µM] | 
O=C1N(c2ccccc2)C(=Nc2ccccc2)SC12CC2 | -12.3% | 
CCOc1cc2c(Cl)ncnc2c(OCC)c1OCC | -18.2% | 
COc1ccccc1Oc1ccc(S(=O)(=O)Nc2cccnc2)cc1 |  | 11.2 µM (active)
COc1ccc(NC(=O)C2CCC(CNc3c(N4CCCCC4)c(=O)c3=O)CC2)c(OC)c1 (stereo unspecified) | 0% | 
Cc1ccc(S(=O)(=O)NCc2csc(C)n2)c(C)c1 | 14.9% [at 46.1 µM] | 
O=C(c1ccco1)N1CCN(CCOc2ccccc2)CC1 | 12.3% | 
Cn1c(=O)c(=O)n(C)c2cc(S(=O)(=O)NCCN3CCN(c4ccccc4F)CC3)ccc21 | -1.75% | 
O=C1CCCC(O)=C1N=Nc1ccc(S(=O)(=O)N2CCOCC2)cc1 | -29.6% | 
O=C(Cc1ccc(-c2ccccc2)cc1)NC(c1ccccc1)c1ccccc1 | -10.3% [at 46.1 µM] | 
COc1cc(OC)nc(S(C)(=O)=O)n1 | 5.84% [at 46.1 µM] | 
CCc1ccc(N(CC)c2ncnc3nc[nH]c23)cc1 |  | 10 µM (active)
CCOC(=O)C1C(c2ccc(OC)c(OC)c2)c2c([nH][nH]c2=O)CC1(C)O (stereo unspecified) | -8.41% | 
Oc1ccc(Br)cc1C=Nc1ccc2[nH]ncc2c1 | -6.74% [at 46.1 µM] | 
COc1cc(OC)c(OC)cc1/C=N/Nc1ncnc2c1[nH]c1ccc(C)cc12 | -13.5% | 

Compound | activity change, negative = inhibition | Potency
O=C(Nc1nncs1)c1cccc(S(=O)(=O)N2CCCCC2)c1 | -10.1% [at 46.1 µM] | 
Cc1cc(C(=O)CSc2nc(N)cc(=O)[nH]2)c(C)n1Cc1ccco1 | 0.897% | 
O=C(CCCN1C(=O)/C(=C/c2ccco2)SC1=S)Nc1ccccc1 |  | 25.1 µM (active)
O=C(CNCc1cccs1)Nc1cc(S(=O)(=O)N2CCCC2)ccc1Cl | 10.3% | 
Cc1ccc(NC(=O)C(C)c2cccc(C(=O)c3ccccc3)c2)cc1 (stereo unspecified) |  | 25.1 µM (active)
O=C(O)CC1(CC(=O)Nc2cccc(C(F)(F)F)c2)CCCC1 | 35.4% | 
O=C(O)CCC(=O)Nc1nc2ccc([N+](=O)[O-])cc2s1 | -9.22% [at 46.1 µM] | 
N#Cc1c(C(F)(F)F)cc(-c2cccs2)nc1N1CCCCC1 | -10.4% | 
CCOC(=O)c1c(NC(=O)NC(C)(C)C)sc2c1CCN(C)C2 | 24.2% | 
Cc1cc(Nc2ccc(Cl)cc2)nc(N2CCOCC2)n1 | -1.57% | 
COc1ccc(NC(=O)C2=NNC(=O)CC2)cc1S(=O)(=O)N1CCCCC1 | -9.93% | 
COC(=O)c1ccc(Cc2ccccc2)o1 |  | 0.0004 µM (active)
O=c1c2ccccc2cnn1Cc1n[nH]c(=S)n1-c1ccccc1F | -0.823% | 
O=C(CC(O)(C(F)(F)F)C(F)(F)F)Nc1ccc(Cl)c(Cl)c1 |  | 5.01 µM (active)
Brc1ccc(-c2n(-c3ccccn3)c3ccccc3[n+]2-c2ccccn2)cc1 | 8.85% | 
COc1cc(NC(=O)c2ccccc2NS(=O)(=O)c2ccc(Cl)s2)cc(OC)c1 |  | 3.98 µM (active)
CC(C)=NN1C(=O)c2ccccc2NC1(C)C | 8.6% | 
Cc1cc(CO)nn1-c1ccc([N+](=O)[O-])cc1 | 9.64% | 
CCOC(=O)N1CCN(C(=O)c2ccc3c(c2)N(Cc2ccc(C)cc2)CCS3)CC1 |  | 11.2 µM (active)
COc1ccc(NC(=S)NCCNC(C)=O)cc1 | 12.1% [at 46.1 µM] | 
COc1cccc2c(=O)n(CC(=O)N3CCCCCC3)ccc12 | -2.74% [at 46.1 µM] | 
CC(C)n1cnc2c(Nc3cccc(Cl)c3)nc(N(CCO)CCCO)nc21 | 10.2% | 
Nc1ccc(C(=O)OCC(=O)NC2CCS(=O)(=O)C2)cc1[N+](=O)[O-] (stereo unspecified) | 1.88% | 
O=C(N/N=C/c1ccccc1O)/C(=C/c1ccccc1)CCO |  | 7.94 µM (active)

Compound | activity change, negative = inhibition | Potency
CCOC(=O)C(NC(C)=O)C(=O)Nc1ccc(OC)cc1 (stereo unspecified) | 1.08% | 
Cc1cc(-c2ccccc2)n2nc(C)c(-c3ccccc3)c2n1 | -11.2% [at 46.1 µM] | 
COc1ccc(S(=O)(=O)N(CC(=O)N/N=C/c2ccccc2C(=O)O)c2ccccc2OC)cc1 | 12.6% | 
O=C(Nc1ccc(S(=O)(=O)Nc2nccs2)cc1)c1cc(=O)[nH]c2ccccc12 | -14.5% | 
CC(Oc1ccc2ccccc2c1)C(=O)NNC(=S)NC(=O)c1ccco1 (stereo unspecified) |  | 11.2 µM (active)
CN(CC(O)COc1ccc(S(=O)(=O)N2CCOCC2)cc1Cl)C1CCCCC1 (stereo unspecified) | -4.06% | 
Cc1ccc2c(c1)c1ncn(CCC3=CCCCC3)c(=O)c1n2C | -3.8% [at 46.1 µM] | 
CCN(CC(=O)Nc1ccc(S(=O)(=O)N2CCCC2)cc1)CC(=O)Nc1cccc(OC)c1 | -1.97% | 
CC(=O)Nc1ccc(NC(=O)c2sc3nc4c(c(-c5ccc(C)cc5)c3c2N)CCC4)cc1 | 16.4% [at 46.1 µM] | 
Cc1nc2c(-c3ccccc3)c(C)[nH]n2c(=O)c1Cl |  | 10 µM (active)
CCOC(=O)CSc1nnc(NC(=O)c2cccc(S(=O)(=O)N3CCCCC3)c2)s1 | 0.38% [at 46.1 µM] | 
O=C(N/N=C/c1ccccn1)c1cccnc1 | -3.79% | 
Clc1cccc(-c2nc(NCC3CCCO3)c3ccccc3n2)c1 (stereo unspecified) | -25.1% [at 46.1 µM] | 
Fc1ccc(-c2csc(-c3ccc(C4SCCS4)cc3)n2)cc1F | -8.2% | 
CCc1ccc2nc(Nc3ncc(C(C)=O)c(C)n3)nc(C)c2c1 | -19.3% | 
COc1cc2c(cc1OC)CC(=O)N(CCCN(C)C[C@H]1Cc3cc(OC)c(OC)cc31)CC2 | 17.7% [at 46.1 µM] | 
O=C(/C=C/Nc1ccc(S(=O)(=O)Nc2cnc3ccccc3n2)cc1)c1cccnc1 | -17.6% | 
O=C(Nc1cccc(C(F)(F)F)c1)c1cc(Br)cc(Br)c1O |  | 5.01 µM (active)
COC(=O)c1sc(C(F)(F)F)c(-c2ccccc2)c1S(=O)(=O)N(C)C | 7.84% | 
COc1ccc(C(=O)N/N=C(\C)CC(=O)Nc2ccc(Cl)cn2)cc1 | 5.22% | 
CCOc1cc(N2CCOCC2)c(OCC)cc1NC(=O)c1ccc(C)s1 | 4.22% | 
COc1ccc(CCN2C(=O)CC(N3CCC(C(N)=O)CC3)C2=O)cc1OC (stereo unspecified) | 10.9% | 
Cc1ccc(C(=O)NNc2ncnc3ccccc23)cc1 | -15% | 

— PubChem BioAssay AID1688 (National Center for Advancing Translational Sciences (NCATS), 2009)
